# Screening data: PubChem BioAssay, National Center for Advancing Translational Sciences (NCATS)
# HEK293 tox: cytotoxicity counter-screen for GLP-1 receptor inverse agonists; 410,000 compounds, 0.13% hits; Potency, µM (titrated, usually from 38.3 µM), for the others: top-dose activity change, negative = inhibition, usual class: inhibitors; HEK293 cAMP-luciferase reporter cells, luminescence, 24 h;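 note: loss of luciferase light is scored as toxicity; potency is the fitted concentration of half-maximal effect; % is set by controls: 0 for no effect and ±100 for the full control effect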
#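 Cells in DMEM/10% Nu serum/1% pen-strep, 1536-well format. Pre-incubated 12 h, dosed with 23 nL compound, incubated a further 24 h. Luciferase detection, 12 min at room temp, luminescence.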
# ClpP mod: qHTS Assay for Activators of ClpP. purified B. subtilis ClpP, FRET peptide cleavage, 20 min. Potency, µM (series often up to 57.5 µM), inactives show at the highest dose activity change, negative = active. 340,000 compounds, 1.9% hits. AID 651965, 2013. ATP-dependent Clp protease proteolytic subunit (Bacillus subtilis (strain 168)), P80244; active = well fitted falling curve with a large enough effect; inconclusive = small, poorly fitted or top-dose-only effect; inactive = no such curve, though single readings can be large or run the other way; note: potency is the fitted concentration of half-maximal effect; the source files actives as falling curves though it sought activators and does not explain the sign; nearly all actives have a fitted effect of over 65% in size
#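 ClpP 10 microg/mL final, pH 8 Tris/KCl buffer with BSA, glycerol, Tween-20; compound pinned in; FRET-FV substrate; RT 20 min; Ex320/Em430; ΔFRET vs ADEP 5.8 microM, DMSO, no enzyme.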
# p53 reactivation: mutant p53 re-activation in reporter cells | Potency, µM (top dose mostly 92.2 µM), for the others: top-dose activity change, positive = activation, actives largely listed as activators | 320,000 compounds, 0.063% hits | H1299 p53-A138V BP100-luciferase reporter, luminescence, 24 h; note: potency is the fitted concentration of half-maximal effect; % of control where 0% means no effect; nearly all actives have a fitted effect of over 45% in size
#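 H1299 (p53-null), stable ts p53-A138V + BP100-Luc; 1000 cells/well, Opti-MEM/10% FBS; cpd 4 pt, 1:5; 24 h, 37 deg C, 5% CO2; detection reagent 10 min RT; luminescence.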
# GLP1R inv ag: GLP-1 receptor (human) inverse agonism; 410,000 compounds, 1.6% hits; Potency, µM (top dose mostly 38.3 µM), without a hit: at the highest dose activity change, negative = inhibition, hits mostly inhibitors; HEK293 GLP-1R CRE-luciferase, luminescence, 24 h; GLP-1R form is constitutively active; P43220; AID 624417; note: potency is the fitted concentration of half-maximal effect; % is set by controls: 0 for no effect and ±100 for the full control effect; nearly all actives have a fitted effect of over 55% in size
#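 GLP-1R inverse agonism mode: basal reporter luminescence in engineered HEK293 cells measured after one day of compound exposure at 37 deg C, with a 12 min room-temperature detection step.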
# GLP1R ag: agonists of human GLP-1 receptor; P43220; HEK293 GLP-1R CRE-luciferase, luminescence, 4-6 h; cells express a hypersensitive GLP-1R form; Potency, µM (highest dose often 45.6 µM), without a hit: top-dose activation, actives largely listed as activators; 380,000 compounds, 0.007% hits; note: potency is the fitted concentration of half-maximal effect; % of control where 0% means no effect
# LDHA inh: blocks human lactate dehydrogenase A. P00338. purified LDHA, NADH/diaphorase-resazurin fluorescence; stronger effect = lower value. activity change, % (values are at about 110 or 230 µM). 480,000 compounds, 0.15% hits. AID 1347041; in the data active = activity change below about -30%; inconclusive = mostly about -25% to -30%;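 note: plate controls were DMSO wells for no effect and wells without enzyme for full effect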
#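 Human LDH5 at 2 nM final in Tris HCl pH 7.4 with 0.06 mM NADH and 0.2 mM pyruvate, reacted 5 minutes at room temperature. Remaining NADH coupled via diaphorase/resazurin; resorufin fluorescence read at 0 and 20 minutes, normalized to enzyme-free and DMSO wells.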
# * hit, by the source's call; i = inactive; u = inconclusive; x = no result shown; [ ] = remark or other dose. Only some compounds are listed: those with a hit (about 2.9% of all), similar ones and a draw of the others. Unless noted, calls come from the whole dose curve; as a rule, active = well fitted curve in the direction sought with a large enough effect; inconclusive = small, poorly fitted or top-dose-only effect, or another doubt; inactive = no such curve, though single readings can be large; an effect the other way counts as inactive or inconclusive.
SMILES,HEK293 tox,ClpP mod,p53 reactivation,GLP1R inv ag,GLP1R ag,LDHA inh
OC(CNc1ccccc1)Cn1ccc2ccccc21 (centres undefined),0%,0%,-2%,11µM*,3%,-11
O=C(NCc1ccccc1)C12CC3CC(CC(Cl)(C3)C1)C2,-2%,32µM*,3%,u,2%,-1
O=C(Nc1ccc(Cl)cc1)N1CCN(c2ccccc2)CC1,-8%,0%,3%,u,1%,-3
Cc1cccc(-n2c(SCc3ccc([N+](=O)[O-])cc3)nnc2-c2c[nH]c3ccccc23)c1,4%,0%,-1%,3.2µM*,5%,-2
CCOC(=O)C1CCN(Cc2c(O)ccc3ccccc23)CC1,4%,28µM*,18%,0%,7%,32
O=C(CCCOc1ccccc1)Nc1ccc(Br)cc1,-9%,1%,x,-13%,0%,-1
COc1ccccc1OCC(=O)/C=C1/N(C)c2ccccc2C1(C)C,3%,x,-5%,10µM*,9%,-1
Cc1ccccc1CNC(=O)CN1C(=O)CSc2ccc(S(=O)(=O)N(C)C)cc21,4%,-1%,x,-1%,x,-8
O=C(O)CCc1nn2c3ccccc3n(CC(=O)c3ccccc3)c2nc1=O,2%,32µM*,1%,6%,-1%,-1
Cc1cccc(N2C(=O)C(Cl)=C(N3CCOCC3)C2=O)c1,4%,0%,7%,14%,-7%,-1
COCc1cc(C)n(CC(=O)NCc2ccccc2)c(=O)c1C#N,1%,4%,1%,8%,-3%,3
O=C(Cn1c(=O)n(Cc2ccc(C(=O)NCc3ccc4c(c3)OCO4)cc2)c(=O)c2ccccc21)Nc1ccccc1F,4%,4%,x,23%,-1%,-3
O=C(Nc1ccc2nc(SCC(=O)N3CCc4ccccc43)sc2c1)c1ccccc1,-14%,8.9µM*,x,-27%,x,-2
CC1(C)NC(=O)N(CC(O)CN2C(=O)NC(C)(C)C2=O)C1=O,-11%,3%,5%,1%,-10%,5
Cc1ccc(C(=O)Nc2ccc3nc(SCC(=O)N4CCCc5ccccc54)sc3c2)cc1,-11%,20µM*,x,-42%,x,-1
CCCCNC(=O)Nc1nnc(-c2ccccc2)o1,-15%,14µM*,0%,7%,-6%,-7
COc1ccccc1NC(=O)CSc1nc(O)cc(=O)n1C,-4%,-2%,6%,0%,1%,-8
Cc1ccc(NC(=O)Nc2nnc(-c3ccccc3)o2)cc1,0%,x,9%,29%,6%,-11
COc1cccc(-c2nnc(-c3ccc4ccccc4c3)o2)c1,-10%,14µM*,x,u,4%,-1
Cc1oc2c(CN3CCOCC3)c(O)ccc2c(=O)c1-c1ccc(Cl)cc1,-20%,4%,0%,u,8%,-2
Fc1ccc2cnc(-c3ccccc3)c(-c3cc(C(F)(F)F)cc(C(F)(F)F)c3)c2c1,-13%,-8%,21%,4.5µM*,-4%,5
COc1ccc(NS(=O)(=O)c2csc(C(=O)N3CCCC3)c2)cc1,-5%,-1%,-4%,u,7%,-8
C#CCOc1ccc(/C=C2\SC(=S)N(Cc3cccnc3)C2=O)cc1,u,3%,35µM*,u,0%,2
CC(C)n1c(NCCO)nc2ccccc21,-1%[7.66 µM],x,-2%,-13%[7.66 µM],8%,-5
c1ccc(-c2nc3ccccc3[nH]2)nc1,u,u,u,u,-26%,5
SMILES,HEK293 tox,ClpP mod,p53 reactivation,GLP1R inv ag,GLP1R ag,LDHA inh
COC(=O)CN1C(=S)N(c2ccc(Cl)cc2)C(=O)C1CC(=O)Nc1ccccc1 (centres undefined),-6%,13µM*,-13%,-28%,-14%,3
Cc1cc(=O)oc2cc(OCC(=O)Nc3cccc(S(=O)(=O)N(C)C)c3)ccc12,-8%,-13%,7%,15%,-14%,-2
O=C(O)c1cc(N2C(=O)C3CC=CCC3C2=O)ccc1NCc1cccnc1 (centres undefined),-5%,32µM*,-3%,3%,-2%,-13
CCCC/C=C1\CCc2c([nH]c3ccccc23)C1=O,-6%,x,2%,-54%,-4%,1
CCN1C(=O)S/C(=C/c2cn(C)c3ccccc23)C1=O,5%,2%,15%,0%,1%,0
O=C(COC(=O)Cn1nnc2ccccc21)Nc1ccccc1Br,-3%,28µM*,-1%,9%,0%,-3
COc1cc(C(=O)NC(=S)Nc2cccc3nc(C)ccc23)cc(OC)c1OC,4%,x,-1%,22%,1%,-1
CCOC(=O)CN1C(=O)C2Cc3ccccc3CN2C1=S (centres undefined),-1%,2%,1%,-34%,-4%,-31*
COc1cc(Cl)ccc1OC1(C)CCN(Cc2ccc(SC)cc2)C1 (centres undefined),7%,-5%,x,-17%,8%,-4
CCCCN=C1NN=C(c2ccc3c(c2)OCCO3)CS1,-23%,x,26%,8.9µM*,10%,-2
Cc1ccn2cc(-c3cnoc3C)nc2c1,4%,14µM*,u,47%,-6%,1
Cc1ccc2c(CSc3nncn3C)cc(=O)oc2c1C,7%,x,-2%,1%,5%,-1
Cc1nn2c(N3CCN(c4ccccn4)CC3)cc(C(C)C)nc2c1-c1ccccc1,6%,28µM*,4%,2%,-3%,-16
COc1ccc(S(=O)(=O)Nc2ccccc2C(=O)NCc2ccco2)cc1,1%,u,-6%,u,1%,0
O=C(Nc1ccn(Cc2ccccc2F)n1)c1ccc(COc2cccc(Br)c2)cc1,-2%,-14%,u,3.2µM*,-11%,-6
COc1ccc2c(c1)CC(N1CCN(C)CC1)c1cc(OC)ccc1S2 (centres undefined),u,x,x,2.5µM*,9%,-5
COC(=O)c1ccc(-n2nnc(-c3nsc(NC(=O)c4ccc(Cl)cc4)n3)c2C)cc1,2%,-3%,x,-9%,-2%,-5
Cc1cc(OCC(=O)OCC(=O)NCc2ccc3c(c2)OCO3)ccc1Cl,8%,-1%,0%,5%,5%,-2
CC(NC(=O)c1ccco1)c1nc(-c2ccc(C(C)(C)C)cc2)no1 (centres undefined),-21%,x,8%,10µM*,19%,-1
